Assay results from PubChem BioAssay (Tox21).
Inconclusive results are not listed. Values without a mark were called inactive. Calls come from the whole dose curve.

Each compound was assayed against Progesterone receptor (Homo sapiens) (UniProt P06401) (assay: qHTS assay to identify small molecule agonists of the progesterone receptor (PR) signaling pathway (AID 1346784; note: nearly all actives have a fitted effect of over 30% in size)). Settings: PR-UAS-bla HEK293T, beta-lactamase FRET ratio, 16 h; series mostly up to 92.4 µM; activation: at the top concentration.
Excerpt: U.S. Tox21 Program National Center for Advancing Translational Sciences [NCATS] NIH Chemical Genomics Center [NCGC] U.S. Environmental Protection Agency [EPA] National Institutes of Environmental Health Sciences [NIEHS] National Toxicology Program [NTP] U.S. Food and Drug Administration [FDA] […] Endocrine disrupting chemicals (EDCs) and their interactions with steroid hormone receptors like PR causes disruption of normal endocrine function. To identify the compounds that activate PR signaling, a PR-UAS-bla GripTite cell line i.e. PR-UAS-bla HEK 293T (Invitrogen, Carlsbad, CA, USA) containing a beta-lactamase reporter gene under the control of an Upstream Activator Sequence (UAS) was used to screen Tox21 10K compound library.
Tox21 Assay Protocol Summary: PR-UAS-bla HEK 293T cells were dispensed at 3,000 cells/5 uL of assay medium containing 2% charcoal stripped FBS per well into black wall/clear-bottom 1536-well plates using a Multidrop Combi (ThermoFisher Scientific, Waltham, MA) dispenser. After the assay plates were incubated at a 37C and 5% CO2 for 6hr, 23 nL of compounds dissolved in DMSO, positive controls or DMSO only was transferred to the assay plate by a Pintool station (Kalypsys, San Diego, CA). The plates were incubated at 37C and 5% CO2 for 16hr. Then 1 uL of LiveBLAzer B/G FRET substrate was added using a BioRAPTR FRD (Flying Reagent Dispenser, Aurora Discovery, San Diego, CA). After the plates were incubated at room temperature for 2 hours, fluorescence intensity was measured by an Envision plate reader (PerkinElmer, Shelton, CT).
% is set by controls: 0 for no effect and ±100 for the full control effect.

Chain of Progesterone receptor (Homo sapiens) (P06401 whole entry, looked up): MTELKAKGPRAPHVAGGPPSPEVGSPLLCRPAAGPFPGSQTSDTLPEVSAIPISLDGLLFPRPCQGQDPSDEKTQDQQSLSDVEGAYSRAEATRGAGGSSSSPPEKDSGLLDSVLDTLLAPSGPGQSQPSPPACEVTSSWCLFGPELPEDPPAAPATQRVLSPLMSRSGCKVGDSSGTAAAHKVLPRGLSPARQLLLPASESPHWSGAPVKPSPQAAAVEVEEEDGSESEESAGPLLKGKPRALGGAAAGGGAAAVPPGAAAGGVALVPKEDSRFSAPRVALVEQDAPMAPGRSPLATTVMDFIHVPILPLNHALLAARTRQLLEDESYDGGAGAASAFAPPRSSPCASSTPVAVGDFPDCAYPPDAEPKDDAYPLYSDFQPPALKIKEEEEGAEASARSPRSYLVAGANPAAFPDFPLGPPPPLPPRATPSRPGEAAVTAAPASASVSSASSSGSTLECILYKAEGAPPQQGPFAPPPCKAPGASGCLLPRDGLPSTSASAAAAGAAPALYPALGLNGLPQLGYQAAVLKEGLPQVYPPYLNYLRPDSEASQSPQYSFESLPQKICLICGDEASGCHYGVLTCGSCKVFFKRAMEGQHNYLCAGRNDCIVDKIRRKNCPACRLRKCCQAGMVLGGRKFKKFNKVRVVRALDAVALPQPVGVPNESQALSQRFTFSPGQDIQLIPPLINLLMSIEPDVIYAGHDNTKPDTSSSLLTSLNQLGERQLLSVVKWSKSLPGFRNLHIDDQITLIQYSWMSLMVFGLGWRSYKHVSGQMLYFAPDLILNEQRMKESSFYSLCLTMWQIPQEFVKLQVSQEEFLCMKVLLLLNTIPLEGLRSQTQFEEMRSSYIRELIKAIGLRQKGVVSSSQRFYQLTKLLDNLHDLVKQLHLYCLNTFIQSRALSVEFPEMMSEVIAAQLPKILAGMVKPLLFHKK

| Structure (SMILES) | activation |
| --- | --- |
| CC(C)(CCC(=O)O)C(=O)O | -0.063% |
| CN(C)CCCCCCN(C)C | -2.32% |
| CCCCCCCCCCCCCCCCCCO | -0.593% [at 42.5 µM] |
| CCCC(C)C(=O)OCC (stereo not given) | -2.35% |
| N[C@H](C(=O)O)[C@@H](O)c1ccc(O)c(O)c1 | -0.935% [at 42.5 µM] |
| CCOC(=O)c1ccccc1 | 1.87% |
| CCOc1ccccc1OCC | -0.513% |
| CCO[Si](OCC)(OCC)c1ccccc1 | -0.362% |
| O=C(O)CC(C(=O)O)S(=O)(=O)O (stereo not given) | -0.896% |
| CO/N=C(\C(=O)N[C@@H]1C(=O)N2C(C(=O)O)=C(CSc3nc(=O)c(O)nn3C)CS[C@H]12)c1csc(N)n1 | -0.567% [at 42.5 µM] |
| c1ccc(Cc2ccccc2)cc1 | -1.1% |
| CCCCN(CCC(=O)OCC)C(C)=O | -1.43% |
| CC1=NN(c2cccc(S(=O)(=O)O)c2)C(=O)C1 | 0.522% |
| Cc1nc2ccc(CN(C)c3ccc(C(=O)N[C@@H](CCC(=O)O)C(=O)O)s3)cc2c(=O)[nH]1 | -5.7% [at 42.5 µM] |
| Cc1ccnc(NS(=O)(=O)c2ccc(N)cc2)n1 | 4.5% [at 42.5 µM] |
| CO[C@@]1(NC(=O)C(C(=O)O)c2ccc(O)cc2)C(=O)N2C(C(=O)O)=C(CSc3nnnn3C)CO[C@@H]21 (stereo not given in full) | 0.82% [at 42.5 µM] |
| CN1CCN(c2cc3c(nn2)Oc2ccccc2N3C)CC1 | 0.134% [at 19 µM] |
| CO[Si](C)(OC)c1ccccc1 | 2.86% |
| Clc1cc(Cl)cc(Cl)c1 | 0.782% |
| O=CN(CCO)CCO | 13% |

| Structure (SMILES) | activation |
| --- | --- |
| CC(C#N)(CCC(=O)O)N=NC(C)(C#N)CCC(=O)O (stereo not given) | 0.438% |
| CC(C)(C)C(=O)Oc1ccc(S(=O)(=O)Nc2ccccc2C(=O)NCC(=O)O)cc1 | -1.34% [at 42.5 µM] |
| Cc1ncc(COP(=O)(O)O)c(C=O)c1O | 2.71% [at 42.5 µM] |
| CC(=O)c1cnccn1 | -1.42% |
| CC(C)C1CCC(O)CC1 (stereo not given) | -0.492% |
| COc1ccnc(CS(=O)c2nc3cc(OC(F)F)ccc3[nH]2)c1OC (stereo not given) | 0.673% |
| c1ccc2sc(SN3CCOCC3)nc2c1 | -1.45% [at 42.5 µM] |
| CC[C@H]1OC(=O)[C@H](C)[C@@H](O[C@H]2C[C@@](C)(OC)[C@@H](O)[C@H](C)O2)[C@H](C)[C@@H](O[C@@H]2O[C@H](C)C[C@H](N(C)C)[C@H]2O)[C@](C)(OC)C[C@@H](C)C(=O)[C@H](C)[C@@H](O)[C@]1(C)O | 0.372% |
| O=C1c2ccccc2C(=O)c2cc(O)ccc21 | 10% |
| NS(=O)(=O)Cc1noc2ccccc12 | 0.16% [at 42.5 µM] |
| N[C@@H](CCC(=O)O)C(=O)O | -2.27% |
| CCCn1cc[n+](C)c1C | -0.0382% |
| Cc1ncc([C@@H](CCCCCCc2ccc3c(n2)NCCC3)CC(=O)O)cn1 | -2.93% |
| O=S(=O)(O)c1cccc(S(=O)(=O)O)c1 | -2.26% |
| COc1c(N2CCNC(C)C2)c(F)cc2c(=O)c(C(=O)O)cn(C3CC3)c12 (stereo not given) | 1.22% [at 42.5 µM] |
| CCC(C(=O)NC(=O)NC(C)=O)c1ccccc1 (stereo not given) | 0.232% [at 42.5 µM] |
| COc1cc(-c2ccc(=O)[nH]n2)ccc1OC(F)F | 2.99% [at 42.5 µM] |
| NC(N)=NCCN1CCCCCCC1 | -1.69% [at 0.349 µM] |
| CCNS(=O)(=O)c1ccc(C)cc1 | -0.233% |
| CC1=NN(c2cc(S(=O)(=O)O)ccc2Cl)C(=O)C1N=Nc1ccccc1 (stereo not given) | -0.115% |
